# Screens as filed in PubChem.
# G9a inh: G9a (human) methyltransferase inhibition; Q96KQ7; G9a H3K9 monomethylation, AlphaScreen, 2 h; Potency, µM (doses to about 102 µM), inactives show top-dose activity, negative = inhibition, actives largely listed as inhibitors; 350,000 tested, 8.8% active; AID 504332; also: % is scaled to controls: 0 for no effect and ±100 for the full control effect; nearly all actives have a fitted effect of over 75% in size
# Target sequence (Q96KQ7 913-1193 limits assumed): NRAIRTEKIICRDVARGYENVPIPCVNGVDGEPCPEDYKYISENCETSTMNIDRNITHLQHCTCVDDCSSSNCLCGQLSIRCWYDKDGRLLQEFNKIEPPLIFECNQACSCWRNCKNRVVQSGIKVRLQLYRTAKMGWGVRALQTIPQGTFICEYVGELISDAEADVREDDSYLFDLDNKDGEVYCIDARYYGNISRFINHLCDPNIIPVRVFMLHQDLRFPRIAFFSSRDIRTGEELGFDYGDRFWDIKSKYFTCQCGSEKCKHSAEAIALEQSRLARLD
#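 AlphaScreen detection with an anti-monomethyl H3K9 antibody quantified product after a 2 h room-temperature reaction containing 500 nM biotinylated H3K9 peptide, 20 µM SAM and 20 nM enzyme, which had been preincubated 15 min with compound.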
# HP1b binding inh: inhibitors of HP1-beta chromodomain binding to methylated histone tails | P83916 | AlphaScreen HP1-beta / biotin-H3K9me3 peptide binding | Potency, µM (series often up to 114 µM), without a hit: top-dose activity change, negative = inhibition, actives largely listed as inhibitors | 390,000 tested, 0.56% active; also: nearly all actives have a fitted effect of over 70% in size
# Target sequence (P83916 whole entry, looked up): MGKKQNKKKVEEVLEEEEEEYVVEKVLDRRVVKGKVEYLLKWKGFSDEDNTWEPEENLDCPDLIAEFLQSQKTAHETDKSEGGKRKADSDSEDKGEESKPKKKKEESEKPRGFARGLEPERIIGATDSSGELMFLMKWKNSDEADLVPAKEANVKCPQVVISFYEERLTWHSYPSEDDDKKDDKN
#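 AlphaScreen: HP1-beta (50 nM) preformed 30 min with biotin-H3(1-18)K9me3 peptide (50 nM) in PBS pH 7.4, 0.01% Tween-20. Compound added for 30 min at RT, then streptavidin donor/nickel chelate acceptor beads (10 ug/mL) for 30 min.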
# Sfp PPTase inh: Sfp phosphopantetheinyl transferase inhibition; Q9F4F7; Potency, µM, inactives show largest response in the series, negative = inhibition, hits mostly inhibitors; 310,000 tested, 3.5% active; AID 1490; Biochemical Sfp PPTase activity, qHTS;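 also: the enzyme is Sfp with the accession as filed and its product quenches rhodamine fluorescence; 0% = enzyme reaction without inhibitor and -100% = no enzyme wells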
#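 Fluorescence-quenching assay: 15 nM Sfp-PPTase preincubated 15 min at room temperature with compound, then 5 uM rhodamine-CoA and 12.5 uM BHQ-2-labelled YbbR peptide added. Fluorescence (ex 525/em 598 nm) read at start and after 30 min; difference gives rate.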
# BAZ2B inh: inhibitors of human BAZ2B bromodomain | 360,000 tested, 4.4% active | Potency, µM (series often up to 114 µM), for inactives: top-dose activity change, negative = inhibition, actives largely listed as inhibitors | Q9UIF8 | AID 504333 | AlphaScreen BAZ2B-H3K14Ac peptide displacement; also: % is scaled to controls: 0 for no effect and ±100 for the full control effect; nearly all actives have a fitted effect of over 60% in size
#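 Complex of BAZ2B and biotin-H3K14Ac (50 nM apiece) forms over 30 min at RT, then faces library compounds up to 110 uM for another 30 min; AlphaScreen beads added, 20 min dark incubation, luminescence read.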
# JMJD2A Tudor: blocks the human JMJD2A Tudor domain; 390,000 tested, 4.4% active; AID 504339; Potency, µM (titrated, usually from 114 µM), without a hit: top-dose activity change, negative = inhibition, actives largely listed as inhibitors; AlphaScreen JMJD2A-Tudor / H3K4me3 peptide binding; O75164; also: % is scaled to controls: 0 for no effect and ±100 for the full control effect; nearly all actives have a fitted effect of over 50% in size
# PLK1 PBD inh: blocks phosphopeptide binding to human PLK1 polo-box domain | AID 720504 | Potency, µM, for inactives: max response, negative = inhibition, most hits filed as inhibitors | P53350 | 360,000 tested, 2.8% active | Plk1 PBD binding of FITC phosphopeptide, fluorescence polarization; also: series mostly up to about 57 µM; % is scaled to controls: 0 for no effect and ±100 for the full control effect; nearly all actives have a fitted effect of over 65% in size
# An asterisk follows results filed as active; ? = inconclusive; · = no result given; [ ] = another dose, or the depositor's remark. Hits are enriched below; roughly 12% of the tested compounds scored in any of these assays. Calls follow the shape of the dose curve; as a rule, active = well fitted curve in the direction sought with a large enough effect; inconclusive = small, poorly fitted or top-dose-only effect, or another doubt; inactive = no such curve, though single readings can be large; an effect the other way counts as inactive or inconclusive. Potency is read from the fitted curve at half-maximal effect.
SMILES,G9a inh,HP1b binding inh,Sfp PPTase inh,BAZ2B inh,JMJD2A Tudor,PLK1 PBD inh
CC(C)Cn1c(-c2ccc(S(=O)(=O)N3CCCC3)cc2)csc1=Nc1ccccc1,8.9µM*,-16%,·,?,?,·
CCn1nc(-c2ccccc2)c(-c2ccccc2)c(C(=O)Nc2ccc(NC(C)=O)cc2)c1=O,-22%[59 µM],33%,·,-19%,-14%,·
CC(Cc1ccccc1)C(=O)NCC1CC1 (stereo not given),·,·,15%,·,·,·
COC(=O)c1c(NC(=O)CS(=O)(=O)c2ccc(C)cc2)sc2c1CCCC2,-5%[59 µM],1%,·,-20%,?,·
Cc1ccc(CNC(=O)c2ccc3c(c2)NC(=O)C(CS(=O)(=O)Cc2cccc(C)c2)N3)cc1 (stereo not given),14µM*,47%,·,6%[57.1 µM],-16%,·
COc1ccccc1CNc1ccc(-c2nc(-c3ccncc3)no2)cc1[N+](=O)[O-],-18%[59 µM],4%,·,-11%,-18%,·
Cc1c(N(C)S(=O)(=O)c2cccc(C(=O)NC(C)C)c2)c(=O)n(-c2ccccc2)n1C,32µM*,6%,79µM*,-2%,-23%,30µM*
Cc1cc([N+](=O)[O-])ccc1NC(=O)CSc1nnc(C)n1C,·,24%,11%,17%,4%,3%
Cc1ccc2c(c1)NC(=O)C(CC(=O)NCCN(C)C)O2 (stereo not given),45µM*,49%,-21%,0%,-15%,-10%
Cc1cc(C(=O)CSc2nnc(-c3ccccc3)n2Cc2ccc3c(c2)OCO3)c(C)n1C,28µM*,29%,-7%,-6%,-10%,-4%
CCOC(=O)c1c(N)n(-c2cccc(OC)c2)c2nc3ccccc3nc12,-8%[59 µM],33%,·,-3%,-3%,·
O=C(c1csnn1)N1CCC2(CCCN(C(c3ccccc3)c3ccccc3)C2)CC1,4%[12.7 µM],·,-15%,·,·,·
COc1ccccc1NC(=O)COC(=O)c1cc2c(s1)CCC2,45µM*,?,·,56µM*,50µM*,?
Cc1cc(C)cc(-n2ncc3c2CCCC3NC(=O)CCN2CCCC2=O)c1 (stereo not given),·,33%,8%,2%,4%,-3%
Cc1ccccc1-c1nc(-n2ccnc2)c2ccccc2n1,·,·,-29%,·,·,·
CN(C)CCCN(C(=O)c1ccc(S(=O)(=O)N2CCCCC2)cc1)c1nc2cc3c(cc2s1)OCO3,50µM*,?,-14%,?,?,-7%
O=C(c1ccco1)N1CCN(CC(O)COc2ccc(Br)cc2)CC1 (stereo not given),50µM*,19%,13%,-3%,2%,-9%
CC(=Nc1cccc(C)c1)c1sc2ccccc2c1O,-22%,27%,-5%,-9%,?,-7%
COC(=O)CCc1c(C)c(C(=O)c2cc(OC)c(OC)c(OC)c2)c2ccccn12,5%[2.33 µM],14%,0%,?,-24%,-4%
Cc1cc(NC(=O)CSc2ccccn2)cc(NC(=O)CSc2ccccn2)c1,?,22%,16%,2%,-1%,-8%
O=C(NCCCn1ccnc1)/C(=C\c1ccc(Br)cc1)NC(=O)c1ccccc1,21%,11%,11%,-37%,?,11µM*
CC(C)c1cccc(C(C)C)c1OCCCCN1CCCC1,?,14%,15%,7%,-26%,-7%
O=C1CC2(CCCC2)C(=O)N1CN1CCN(S(=O)(=O)c2cc(F)ccc2F)CC1,·,·,·,·,·,-6%
O=C(Nc1ccccc1)c1ccc2snnc2c1,1%,-17%[57 µM],16%,0%,?,27µM*
COc1ccc2c(c1OC)C(=O)N1N=C(c3ccc(-c4ccccc4)cc3)CC21 (stereo not given),-5%,22%,7%,-12%,-25%,-8%
SMILES,G9a inh,HP1b binding inh,Sfp PPTase inh,BAZ2B inh,JMJD2A Tudor,PLK1 PBD inh
COc1cccc(/C=C2/NC(=O)N(CC(=O)Nc3ccc(C)cc3)C2=O)c1OCc1cccc(C(=O)O)c1,?,?,?,25µM*,?,?
O=C(Nc1cccs1)NC1CCCC1,32µM*,0%,-7%,-32%,-25%,-11%
Cc1ccc(C(C)C)c(OCCCCN2CCNCC2)c1,4µM*,?,56µM*,28µM*,7.1µM*,-4%
O=c1c2ccccc2[nH]c(=S)n1CCN1CCCC1,18µM*,13%,3%,-13%,-28%,-7%
Cc1c(C(=O)N2CCCC2)oc2c1-c1nn(CC(=O)NCc3ccccc3Br)cc1CC2,?,16%,·,-23%,-24%,·
CCN(C(=O)CSc1nc2ccccc2n1CC(=O)Nc1cccc(C#N)c1)c1ccccc1,-32%[59 µM],36%,·,-9%,-22%,·
Cc1onc(-c2ccccc2)c1C(=O)NC(=S)NNC(=O)c1ccc(O)cc1,4%[59 µM],-7%,-27%,3%,?,-10%
COc1ccccc1OCC(=O)Nc1nnc(-c2ccco2)s1,?,20%,-7%,?,?,-26%
O=C(COCc1cc(-c2ccc(F)cc2)on1)Nc1cc(F)ccc1F,5%[59 µM],69%,·,7%,18%,·
COC(=O)COc1cccc(NC(=O)C(c2ccccc2)c2ccccc2)c1,·,33%,4%,10%,-8%,-10%
COc1ccc2sc(N(CCCN(C)C)C(=O)c3ccc(S(=O)(=O)N4CCCc5ccccc54)cc3)nc2c1,40µM*,?,·,28µM*,20µM*,-10%
COCCSc1ccccc1C(=O)Nc1ccc2c(c1)OCO2,·,42%,?,-13%,3%,6%
CCn1c(SCC(=O)Nc2cc(Cl)ccc2OC)nnc1C1CC1,4%,18%,11%,5%,11%,0%
COc1ccc(CN2CCNC(=O)C2CC(=O)O)c(OC)c1 (stereo not given),14µM*,41%,4%,11%,-4%,-8%
CC(C)c1ccc(S(=O)(=O)c2cn(Cc3ccc(F)cc3)c3cc4c(cc3c2=O)OCO4)cc1,-10%[59 µM],·,7%,7%,·,·
Cc1ccc(Cn2c(=O)c3ccccc3n3nc(C)cc23)cc1,30%,37%,7%,2%,-17%,-11%
S=c1[nH]nc(-c2cccnc2)o1,?,37%,56µM*,?,20µM*,-4%
COc1ccc(-c2ccc(C(C)=O)cc2)cc1C1C2C=CCCC2(C)C(=O)N1Cc1ccccc1 (stereo not given),·,-6%,45µM*,·,?,·
O=C(NCc1cccnc1)NC1(C(F)(F)F)Oc2ccccc2O1,40µM*,34%,-5%,8%,-17%,2%
Cn1c(SCC(=O)N2CCCC2)nnc1-c1cnccn1,·,41%,4%,-17%,-5%,4%
Cn1c(N)c(C(=O)CSc2nn(-c3ccccc3)c(=S)s2)c(=O)n(C)c1=O,50µM*,11%,·,0%,-21%,-9%
COc1ccccc1N1CCN(S(=O)(=O)c2cc(C(=O)Nc3ccc(Oc4ccccc4)cc3)ccc2F)CC1,-18%[59 µM],43%,·,-2%,-22%,·
